CBFb RUNX1 block – CBF-beta/RUNX1 interaction disruption; Q01196+Q13951; AlphaScreen CBFb-His/RUNX1-biotin binding, biochemical; Potency, µM (highest dose often 59.8 µM), inactives show at the highest dose activity, negative = inhibition, usual class: inhibitors; 230,000 tested, under 10 active; further: % of control where 0% means no effect
Target sequence (Q01196 whole entry, looked up): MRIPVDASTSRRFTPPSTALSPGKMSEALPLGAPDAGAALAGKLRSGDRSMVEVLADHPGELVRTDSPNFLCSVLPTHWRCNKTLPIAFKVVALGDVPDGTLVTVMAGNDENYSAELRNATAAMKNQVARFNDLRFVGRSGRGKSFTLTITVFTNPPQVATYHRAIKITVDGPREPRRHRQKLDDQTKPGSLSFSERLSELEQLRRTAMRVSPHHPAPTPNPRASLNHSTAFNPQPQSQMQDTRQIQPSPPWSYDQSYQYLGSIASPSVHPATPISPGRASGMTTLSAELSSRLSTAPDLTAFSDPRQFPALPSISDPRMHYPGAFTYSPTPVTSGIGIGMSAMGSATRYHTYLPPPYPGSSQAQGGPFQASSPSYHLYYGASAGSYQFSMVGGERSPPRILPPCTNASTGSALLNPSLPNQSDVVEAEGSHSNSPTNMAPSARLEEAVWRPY
Target sequence (Q13951 whole entry, looked up): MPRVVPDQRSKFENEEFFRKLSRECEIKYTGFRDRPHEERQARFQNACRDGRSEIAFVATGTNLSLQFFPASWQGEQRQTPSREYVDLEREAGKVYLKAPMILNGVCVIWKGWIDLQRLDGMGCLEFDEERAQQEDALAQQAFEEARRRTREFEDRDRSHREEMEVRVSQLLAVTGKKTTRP
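CBF-beta (His) and RUNX1 (biotin), 30 nM each; 20 min preassociation; + compound, 15 min; + beads 50 ng each (Ni, streptavidin), 90 min; RT; AlphaScreen read.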
Tau fibril ThT – inhibitors of human tau fibril formation, thioflavin T binding. P10636. recombinant tau K18 P301L, heparin-induced fibrillization, ThT fluorescence. Potency, µM (titrated, usually from 57.4 µM), inactives show top-dose activity, negative = inhibition, usual class: inhibitors. 270,000 tested, 2.1% active. AID 1460; further: potency means the concentration at half of the fitted maximal effect; on the % scale 0 is the no-effect control and ±100 the full control effect; nearly all actives have a fitted effect of over 55% in size
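Fibril formation assay: tau K18 P301L at 15 uM with trace Alexa 594 label, heparin inducer 20 uM, pH 7 sodium acetate buffer, 37 C for 6 hr; endpoint ThT signal.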
Tau fluor cs – counter-screen for tau fibril formation inhibitors. tau K18 P301L (four-repeat tau fragment) Alexa594 fluorescence, heparin fibrillization. Potency, µM (titrated, usually from 57.7 µM), for the others: at the top dose activity change, negative = decrease. 280,000 tested, 0.93% active. AID 1463; further: potency means the concentration at half of the fitted maximal effect; on the % scale 0 is the no-effect control and ±100 the full control effect; nearly all actives have a fitted effect of over 55% in size
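Human K18 P301L tau (15 uM unlabeled plus 0.24 uM Alexa 594-labeled, final) in 100 mM sodium acetate pH 7 was mixed with compound and 20 uM heparin and incubated 6 hr at 37 C.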
LMNA splice mod – LMNA splicing modulation; HeLa LMNA splicing GFP/RFP minigene ratio, 48 h; Potency, µM (doses to about 46.1 µM), for the others: at the highest dose ratio change, negative = inhibition, actives largely listed as inhibitors; 200,000 tested, 0.01% active; active means well fitted inhibition curve with a large enough effect in the signal ratio, with a control signal flat, not every such curve was filed as active; inconclusive means small, poorly fitted or top-dose-only effect, or effect the other way, or a change in a side signal; the % refers to the signal ratio; further: potency means the concentration at half of the fitted maximal effect; on the % scale 0 is the no-effect control and ±100 the full control effect
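S3 HeLa stable clones carrying a lamin A-EGFP splicing minigene plus DsRed2 were seeded at 600 cells/well in Opti-MEM with 2% FBS, pin-dosed and incubated 48 h at 37°C. Acumen cytometry (488 nm) gave the GFP/RFP total-intensity ratio.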
KDM4E inh – JMJD2E (human) inhibition | 230,000 tested, 1.6% active | JMJD2E catalytic domain, FDH-coupled NADH fluorescence (FDH is formaldehyde dehydrogenase) | Potency, µM (highest dose often 57.1 µM), without a hit: at the top dose activity change, negative = inhibition, hits mostly inhibitors | B2RXH2; active means well fitted inhibition curve with a large enough effect, not every such curve was filed as active; inconclusive means small, poorly fitted or top-dose-only effect, or another doubt; inactive means no such curve, though single readings can be large or run the other way;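 further: potency means the concentration at half of the fitted maximal effect; 0% = wells with enzyme and -100% = buffer wells without enzyme; nearly all actives have a fitted effect of over 50% in size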
Tau FP inhib – tau fibrillization inhibition (FP); K18 P301L tau heparin fibrillization, Alexa594 FP, 6 h; 280,000 tested, 0.39% active; AID 1468; Potency, µM (series often up to 57.7 µM), for inactives: at the top dose activity, negative = inhibition, hits mostly inhibitors; further: potency means the concentration at half of the fitted maximal effect; on the % scale 0 is the no-effect control and ±100 the full control effect; nearly all actives have a fitted effect of over 55% in size
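FP of Alexa 594-tau after heparin (20 uM) induction. Substrate: human K18 P301L, 15 uM unlabeled, 0.24 uM labeled. Buffer 100 mM sodium acetate pH 7. 6 hr, 37 C.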
* = called active by the depositor; ? = inconclusive; nt = not tested or not shown; [ ] = remark or other dose. Rows were chosen to be rich in hits. Some 3.2% of all compounds tested hit in one or more screens of this group. Unless noted, the call rests on the fitted dose curve; in most records, active means well fitted curve in the direction sought with a large enough effect; inconclusive means small, poorly fitted or top-dose-only effect, or another doubt; inactive means no such curve, though single readings can be large; an effect the other way counts as inactive or inconclusive.

SMILES	CBFb RUNX1 block	Tau fibril ThT	Tau fluor cs	LMNA splice mod	KDM4E inh	Tau FP inhib
Oc1cc(-n2cccn2)c(O)cc1-n1cccn1	4%	16µM*	16µM*[quencher]	?	16µM*	?
CC(=O)NCCc1ccc(O)c(O)c1	-8%	?	?	?	18µM*	?
O=C1CC(c2ccc(O)c(O)c2)Oc2c1ccc(O)c2O (stereo unspecified)	nt	16µM*	?	nt	6.3µM*	?
Cc1ccc(NC(=O)C(=O)NCC(c2cccnc2)N2CCN(C)CC2)cc1C (stereo unspecified)	nt	2%	-8%	?	nt	-6%
COc1ccc(CNC(=O)c2cnc3sc4cc(OC)ccc4n3c2=O)cc1	nt	-1%	-16%	nt	nt	-2%
CCOc1cc(C(=O)Nc2ccc3nc(Nc4cccc(Cl)c4)cc(C)c3c2)cc(OCC)c1OCC	nt	?	2.2µM*[quencher]	-15%[46 µM]	nt	-7%
Cc1ccccc1NCC(=O)N/N=C/c1c[nH]c2ccccc12	?	?	16µM*[quencher]	-18%[46 µM]	0%	?
Cc1ccc(/C([O-])=C(/C(=S)NCc2ccco2)[n+]2ccccc2)cc1	-28%	?	-18%	-2%	5%	-5%
Cc1cc(-c2ccco2)n(-c2ccccc2)n1	-10%	32µM*	-14%	9%	?	?
COCCNC(=O)CCCn1c(SCC(=O)c2ccc(Br)cc2)nc2c(sc3ccccc32)c1=O	nt	1%	-7%	nt	nt	?
c1ccc(SCCSc2ccccc2)cc1	17%[21.7 µM]	nt	nt	nt	nt	nt
CC1(OC(=O)CCc2ccccc2)C(=O)C=C2C=C(c3ccsc3)OC=C2C1=O (stereo unspecified)	?	25µM*	-11%	nt	0%	?
COC(=O)c1ccc(NC(=O)CSc2nc(=O)n(Cc3ccco3)c3c2CCC3)cc1	nt	-12%	-11%	-10%[46 µM]	nt	5%
C=CCn1c(O)c(N=NC(=O)CNC(=O)/C=C/c2ccco2)c2ccccc21	-11%	20µM*	-11%	-2%	-4%	-5%
O=[N+]([O-])c1cc(Cl)c(O)c2ncccc12	nt	13µM*	-20%	?	?	-5%
C=CCN=c1scc(-c2ccco2)n1/N=C/c1ccc(O)c(O)c1O	?	6.3µM*	7.9µM*[quencher]	nt	11µM*	?
CC(C)CSc1ccccc1NC(=O)c1sc2nc(-c3ccncc3)ccc2c1N	nt	-16%	3.2µM*[quencher]	nt	nt	3%
O=Cc1ccc(OC2C=CC(C#Cc3ccccc3)OC2CO)cc1 (stereo unspecified)	-3%[13.1 µM]	-7%[11.5 µM]	-2%[11.6 µM]	nt	nt	-1%[11.6 µM]
COc1ccc(NC(=O)Cn2c(SCc3cccc(Cl)c3)nc3ccncc32)c(OC)c1OC	nt	?	14µM*[quencher]	nt	nt	-6%
CCOC(=O)c1c(S(=O)(=O)N2CCCC(C(=O)Nc3ccc(C)cc3C)C2)c(C)n(CC)c1C (stereo unspecified)	nt	-4%	-12%	7%[46 µM]	nt	-9%
O=C(CN1C(=O)/C(=C\C=C\c2ccccc2)SC1=S)Nc1ccc(F)cc1	3%	12%	13%	2%	2%	4%
COC(=O)c1ccc(NC(=O)C(C)Sc2nc(=O)cc(N)n2CCc2ccccc2)cc1 (stereo unspecified)	nt	-10%	?	nt	nt	-11%
CCOC(=O)C1=C(CS(=O)(=O)c2ccc(F)c(C)c2)NC(=O)NC1c1ccc(O)c(O)c1 (stereo unspecified)	-2%	-1%	-5%	-6%	14µM*	-2%
Cn1c(C(=O)O)c(CC(=O)N2CCC(Cc3ccccc3)CC2)c2ccccc21	-1%	?	-10%	-11%	32µM*	4%
Cc1ccc(C)c(N2CCN(CCCNC(=O)C3COc4ccccc4C3)CC2)c1 (stereo unspecified)	nt	-2%	0%	-26%[46 µM]	nt	4%
Cc1ccc(CNC(=O)CN2C(=O)C3(SCC(=O)N3c3ccc(F)c(F)c3)c3ccccc32)cc1 (stereo unspecified)	nt	-10%	?	0%[46 µM]	nt	2%
Cn1nc(-c2ccc(Cl)cc2)nc2c(=O)n(C)c(=O)nc1-2	nt	8.9µM*	-16%	?	?	?
